Shown are actives, neighbours in structure and some others; about 2% of the full set was active somewhere.
LYPLA1 inh: LYPLA1 (human) inhibition in PME1 counter-screen; recombinant LYPLA1, FP-Rh probe fluorescence polarization; inhibition, % at 5.9 µM; actives 0.16% (n = 320,000); AID 2174;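 active means inhibition above the mean of all tested compounds plus 3 SD, set per campaign, cut at about 14% in these data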;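 further: inhibitors block serine hydrolase probe labeling of LYPLA1 so polarization falls; 0% = enzyme with DMSO and 100% = wells lacking LYPLA1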
Target sequence (O75608 whole entry, looked up): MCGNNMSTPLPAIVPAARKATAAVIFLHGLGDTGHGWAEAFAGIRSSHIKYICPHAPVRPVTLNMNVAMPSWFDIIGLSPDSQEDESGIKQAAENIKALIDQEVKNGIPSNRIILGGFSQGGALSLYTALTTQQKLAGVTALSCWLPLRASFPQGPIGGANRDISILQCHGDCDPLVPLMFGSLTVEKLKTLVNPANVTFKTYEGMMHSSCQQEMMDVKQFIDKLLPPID
PME-1 primary: PME-1 (human) inhibition | inhibition, % at 5.9 µM | recombinant PME-1, FP-Rh probe fluorescence polarization | actives 0.53% (n = 320,000) | Q9Y570 | AID 2130;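 active means inhibition above the campaign mean of all compounds plus 3 SD, cut at about 26% in these data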;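 further: competitive labeling of PME-1 active site by serine hydrolase directed probe; 0% = PME-1 with DMSO and 100% = wells lacking PME-1 enzyme; inhibitors block probe labeling so polarization falls and inhibition rises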
PREPL inh: inhibits the human prolyl oligopeptidase-like enzyme; inhibition, % at 5.96 µM; actives 0.68% (n = 320,000); recombinant PREPL, fluorescence polarization activity-based probe; in the data active means inhibition above about 43%;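 further: 0% = enzyme with DMSO and 100% = wells lacking enzyme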
Fam108B inh: counter-screen for RBBP9 inhibitors: inhibitors of mouse Fam108B; recombinant Fam108B, FP-Rh probe fluorescence polarization; inhibition, % at 9.51 µM; actives 0.33% (n = 300,000);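 active means inhibition above the screen mean inhibition plus 3 SD, computed separately per campaign, cut at about 18% in these data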;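 further: inhibitors lower polarization as less probe binds the enzyme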
GSTO1 inh: blocks human GSTO1 in RBBP9 counter-screen; P78417; recombinant GSTO1, activity-based probe fluorescence polarization; inhibition, % at 5.96 µM; actives 1.1% (n = 300,000);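 active means inhibition above the campaign mean inhibition plus 3 SD, cut at about 35% in these data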;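 further: 0% = GSTO1-1 with DMSO and 100% = wells lacking GSTO1-1 enzyme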
LYPLA2 counter: blocks human lysophospholipase 2, a PME1 counter-screen. O95372. recombinant LYPLA2, FP-Rh probe fluorescence polarization. inhibition, % at 5.9 µM. actives 0.38% (n = 320,000);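 active means inhibition above the screen-wide mean plus 3 SD, limit set per campaign, cut at about 26% in these data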;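 further: 0% = LYPLA2 with DMSO and 100% = wells lacking LYPLA2 enzyme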
Target sequence (O95372 whole entry, looked up): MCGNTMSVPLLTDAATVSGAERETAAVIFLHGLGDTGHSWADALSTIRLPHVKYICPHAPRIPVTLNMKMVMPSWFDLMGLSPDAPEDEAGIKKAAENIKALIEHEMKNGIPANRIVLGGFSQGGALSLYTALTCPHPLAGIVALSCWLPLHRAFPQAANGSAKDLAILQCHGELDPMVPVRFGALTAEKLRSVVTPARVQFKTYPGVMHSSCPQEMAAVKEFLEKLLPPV
LYPLA2 conf: LYPLA2 (human) inhibition, confirmation counter-screen | actives 72% (n = 1,100) | inhibition, % at 5.9 µM | recombinant LYPLA2, FP-Rh probe fluorescence polarization | shares compounds with LYPLA2 counter;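 active means mean inhibition across replicates above the hit cutoff set in the primary screen, cut at about 26% in these data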;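 further: blocked labeling of the enzyme by serine hydrolase FP-Rh probe lowers polarization; 0% = enzyme with DMSO and 100% = wells lacking LYPLA2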
LYPLA2 ABPP: blocks human acyl-protein thioesterase 2 in gel ABPP; shares compounds with LYPLA2 counter; rhLYPLA2 in mouse brain proteome, gel ABPP FP-Rh; inhibition, % at 20 µM; actives 30% (n = 150);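 active means inhibition of LYPLA2 enzyme probe labeling above about 50%, limit read from the data; inactive means inhibition below that limit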;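 further: loss of FP-Rh probe labeling of the LYPLA2 gel band measured as band density; 0% = DMSO only control band and 100% = blank gel background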
* marks the source's active call; other numbers are inactive results; · = not tested or not shown.

SMILES | LYPLA1 inh | PME-1 primary | PREPL inh | Fam108B inh | GSTO1 inh | LYPLA2 counter | LYPLA2 conf | others
COc1ccc(S(=O)(=O)N(C(=O)C(C)C)c2ccc3oc(=O)sc3c2)cc1 | 4 | 2 | 8 | 5 | 15 | 1 | ·
CC(=O)c1ccc(N2CCN(C(=O)c3noc4c3CSc3ccccc3-4)CC2)cc1 | 6 | 0 | 23 | 1 | 0 | 44* | 17
COc1cc(/C=C(/C#N)c2nc3ccccc3[nH]2)ccc1OCC(=O)Nc1ccccc1C | -20 | -22 | 14 | -32 | 6 | -26 | ·
CN(Cc1nc(-c2ccncc2)no1)S(=O)(=O)c1ccc(Cl)cc1 | 2 | -1 | -3 | 2 | -2 | 28* | 30*
O=C1c2c(O)cc(O)cc2O[C@H](c2ccc(O)c(O)c2)[C@@H]1O | -2 | -5 | 10 | 6 | 32 | 29* | 39*
Cc1cccc(NC(=O)C2CCN(C(=O)c3ccccc3C)CC2)n1 | 3 | 4 | 12 | · | · | 5 | ·
CCOc1cc(CN2CCN(c3cccc(C(F)(F)F)c3)CC2)ccc1O | 4 | 2 | -23 | 1 | 0 | 28* | 29*
O=C1CSC(=S)N1/N=C/c1cc(Br)ccc1O | -7 | 4 | -1 | 6 | 12 | -10 | ·
CC(=O)N/C(=C/c1ccc2c(c1)OCO2)C(=O)NCc1ccccc1 | 2 | 1 | -2 | 2 | 8 | 2 | ·
CCCc1nn(C)c2c1C(c1cccnc1)C(C#N)=C(N)O2 (centres undefined) | 2 | 2 | -1 | 3 | -3 | 29* | -1
COc1ccc(NC(=O)CSc2nnc(-c3ccncc3)o2)c([N+](=O)[O-])c1 | 0 | 6 | 2 | 0 | 1 | -1 | ·
Cc1cccc(/C=N/NC(=O)c2ccncc2)n1 | 1 | -3 | -6 | -3 | 8 | 6 | ·
CCC(=O)N1CCN(C(=O)CC)C1c1ccccc1 | -1 | -3 | 1 | 1 | 4 | 2 | ·
Cc1ncc([N+](=O)[O-])n1CC(=O)Nc1ccc(F)c(F)c1 | 1 | -6 | 7 | 2 | 0 | 67* | 60* | LYPLA2 ABPP=44
CC1CCCN(C(=O)c2ccc(S(=O)(=O)N3CCC(c4nc5ccccc5s4)CC3)cc2)C1 (centres undefined) | 2 | 4 | 16 | 1 | -2 | 2 | ·
CCCCCn1c(SCC(=O)OCC)nc2cc(C(=O)NCc3ccco3)ccc2c1=O | -8 | 0 | 0 | 1 | 4 | 34* | -4
Cc1nc(CN2CCCCC2)cc(=O)[nH]1 | 1 | 3 | 10 | 2 | -2 | 4 | ·
CCOC(=O)N1CCC(NC(=O)c2cc3cc4cc(OC)ccc4nc3o2)CC1 | 9 | -6 | 1 | 2 | -1 | 35* | 31*
CC(C)c1ccc(NC(=O)c2ccc3c(c2)C(=O)N(Cc2cccnc2)C3=O)cc1 | -1 | 8 | 9 | -4 | -1 | 51* | 53* | LYPLA2 ABPP=26
CCc1cccc(NC(=O)Cn2cc(C=O)c3ccccc32)c1 | 0 | -10 | -16 | 3 | 7 | 6 | ·
CO/N=C/c1ccc(N2CCN(C(=O)c3ccc(F)cc3)CC2)c([N+](=O)[O-])c1 | 1 | 1 | 0 | -2 | 2 | 48* | 50*
O=C(c1ccc(N2CCN(C(=O)c3cccc(F)c3)CC2)cc1)c1cccc(F)c1 | 6 | 5 | 16 | 3 | -2 | 43* | 29*
Cc1cccc(NC(=O)CN2C(=O)S/C(=C\c3cc(C)n(C)c3C)C2=O)c1 | -6 | -1 | 13 | -5 | -4 | 57* | 77* | LYPLA2 ABPP=60*
Cc1ccc(N2C(=O)c3ccc(C(=O)N4CCN(Cc5ccccc5)CC4)cc3C2=O)cc1 | 2 | 2 | 13 | 1 | 6 | 33* | 27*
c1cc2c3c(cccc3c1)NC1(CCCCC1)N2 | -9 | -3 | 20 | 3 | 16 | -10 | ·
SMILES | LYPLA1 inh | PME-1 primary | PREPL inh | Fam108B inh | GSTO1 inh | LYPLA2 counter | LYPLA2 conf | others
COc1cc2c3c(c1)C(C)=CC(C)(C)N3C(=O)C2=O | -2 | 10 | 2 | 2 | 2 | 1 | ·
CC(C)CCNC(=O)C(c1ccco1)N(CCCO)C(=O)Cn1nnc(-c2ccc(F)cc2)n1 (centres undefined) | -2 | 2 | 18 | 0 | 8 | 7 | ·
COc1ccc(C(CCNCc2ccc(OC)c(OC)c2)c2ccc(F)cc2)cc1 (centres undefined) | -4 | 1 | 7 | -2 | 0 | -5 | ·
Cc1c(C(=O)Oc2ccc(F)cc2)sc2ncn(Cc3cccc(F)c3)c(=O)c12 | 4 | -13 | 16 | 1 | -3 | 35* | 30*
CC(C)Cc1nnc(NC(=O)CCS(=O)(=O)c2ccc(Cl)cc2)s1 | -1 | -1 | 4 | -4 | 3 | 3 | ·
O=C(NNC(=O)[C@H]1CC=CC[C@H]1C(=O)O)c1ccc(Cl)cc1Cl | 1 | 0 | 14 | -2 | 2 | 1 | ·
CC(C)(C)[C@H]1COC(=O)[C@@H](Cc2ccc(F)cc2)CC/C=C/C[C@@H](CC(=O)N[C@@H](CO)Cc2ccccc2)C(=O)N1 | · | · | 32 | · | · | · | ·
O=C(NCC1(N2CCCCC2)CCCCC1)c1cccc(S(=O)(=O)Nc2ccc(F)cc2)c1 | 1 | 9 | -13 | · | · | 1 | ·
COc1cc(/C=N/NC(=O)C(NC(=O)c2ccccc2)c2n[nH]c(=O)c3ccccc23)ccc1OCC(N)=O (centres undefined) | -2 | 6 | -3 | -1 | -17 | 78* | 74*
Cc1ccc(S(=O)(=O)N2CCOCC2)cc1C(=O)OC(C)C(=O)c1ccccc1 (centres undefined) | 0 | 11 | 3 | -3 | 10 | 14 | ·
O=C(COc1ccc(S(=O)(=O)NCc2ccccc2)cc1Cl)NCc1ccncc1 | -2 | 9 | -7 | 1 | 5 | 41* | 46*
Cc1ccc(C)c(NC(=O)C(OC(=O)c2cnc(C)cn2)c2ccccc2)c1 (centres undefined) | 3 | -2 | -5 | -2 | -4 | 0 | ·
O=C(CCS(=O)(=O)c1cc2c(cc1Cl)NC(=O)CO2)NCc1ccc(F)cc1 | -4 | 5 | -4 | 0 | 4 | -2 | ·
COc1cc(/C=C(\C#N)C(=O)NCc2ccccc2)ccc1OCc1ccc(C(=O)O)cc1 | -2 | 6 | 14 | -1 | -7 | 41* | 29*
COc1ccc(N(CC(=O)Nc2cc(C)ccc2C)S(=O)(=O)c2ccccc2[N+](=O)[O-])c(OC)c1 | -1 | -3 | 4 | -9 | -5 | -4 | ·
O=C1CC(c2ccccc2)CC(O)=C1C=Nc1ccc(Cl)cc1 (centres undefined) | -2 | -1 | 2 | 0 | -2 | -4 | ·
